Results filed as inconclusive are left out. Where a call stands in place of a potency, no number is given. Active and inactive are the calls of the source. The call rests on the fitted dose curve; in most records, active means well fitted inhibition curve with a large enough effect; inconclusive means small, poorly fitted or top-dose-only effect; inactive means flat fitted curve, though single readings scatter. Where a SMILES comes first, the peptide text is derived from it. [ ]: non-standard residue; d: D form. Dip = N[C@H](C(=O)O)C(c1ccccc1)c1ccccc1

Glutathione peroxidase 1 (Homo sapiens), sequence (P07203 whole entry, looked up): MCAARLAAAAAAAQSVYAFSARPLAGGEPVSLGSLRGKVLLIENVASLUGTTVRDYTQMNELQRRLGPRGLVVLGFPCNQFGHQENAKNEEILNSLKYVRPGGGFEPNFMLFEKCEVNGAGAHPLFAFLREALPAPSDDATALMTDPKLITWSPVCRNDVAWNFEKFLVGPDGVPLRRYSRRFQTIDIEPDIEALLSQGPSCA

In the experiment the target is Glutathione peroxidase 1 (Homo sapiens) (UniProt P07203). Nature of the experiment: Primary qHTS Assay for Inhibitors of Recombinant Selenoprotein Glutathione Peroxidase 1 (GPX1) (AID 1845191). Further: nearly all actives have a fitted effect of over 65% in size. Conditions: recombinant GPX1, GR-coupled NADPH fluorescence, 15 min; series mostly up to 48.8 µM. The source says:
Assay Provider: Elias S.J. Arner MD PhD.
Department of Medical Biochemistry and Biophysics
Karolinska Institutet, Solna, Stockholm, Sweden
Selenoprotein glutathione peroxidases (GPX), like the ubiquitously expressed GPX1 and the ferroptosis modulator GPX4, enact their antioxidant activities by reducing hydroperoxides using glutathione. […] GPX1 and GPX4 inhibitors have thus shown promise as anti-cancer agents. Existing inhibitors are often promiscuous, or modulate GPX activity only indirectly, so novel direct inhibitors identified through screening against GPX1 and GPX4 could be valuable. Here, we developed optimized glutathione reductase (GR)-coupled GPX assays for the biochemical high-throughput screen (HTS) of almost 12,000 compounds with known mechanisms of action. Initial hits were triaged using a GR counter-screen, assessed for isoform specificity using a separate GPX2 assay, and were assessed for general selenocysteine-targeting activity using a thioredoxin reductase (TXNRD1) assay. With this suite of assays, we identified novel GPX1/GPX2- and GPX4-specific inhibitors and can here present a validated pipeline for future discovery research for selenoprotein-targeting agents.
SEQUENCE No. (e.g., 1, 2, 3, etc.); […] (e.g., Cells, Incubation, Reagent, etc.); VALUE; DESCRIPTION.
1; Reagent 1; 3 uL; GPx1 enzyme or no enzyme control in 1536-well, black, solid Greiner assay plate.
2; Compound; 25 nL; Kalypsis pin tool (Wako USA) equipped with a 1536-well pin head.
3; Incubation; 30 min; room temperature.
4; Reagent 2; 1 uL; 10 nM GPX1, 1 mM GSH, 0.5 mM CHP, 0.5 mM NADPH, 100 nM GR, 0.01% BSA substrate
5; Detection; Fluorescence; ViewLux microplate reader, excitation 340 nm and emission 450 nm.
6; Incubation; 15 min; room temperature.
7; Detection; Fluorescence; ViewLux microplate reader, excitation 340 nm and emission 450 nm.
NOTES (numbers refer to Sequence numbers above)
1. 3 uL of 16.66 nM GPX1 and 0.016% BSA in assay buffer (50 mM Tris-HCl, 2 mM EDTA (pH 7.5), 150 mM NaCl) was added to columns 3-48 of 1536-well assay plates using a BioRAPTR Flying Reagent Dispenser (Let's Go Robotics (LGR), Carlsbad, CA). A no-enzyme control (0.01% BSA in TES assay buffer) was added to columns 1-2.
2. 25 nL of test compounds and DMSO controls were added to each well with a pin tool (Kalypsys).
3. The assay plates were incubated for 30 minutes at room temperature.
4. 1 uL of master mix (500 nM glutathione reductase (GR), 5 mM reduced glutathione (GSH), 2.5 mM NADPH in assay buffer) was added. 1 uL of cumene hydroperoxide (CHP) ([2.5 mM] in 50% EtOH) was then added within 5 minutes to initiate the reaction. Final concentrations were: 10 nM GPX1, 1 mM GSH, 0.5 mM CHP, 0.5 mM NADPH, 100 nM GR, 0.01% BSA.
5. Initial fluorescence readout (t=0) at 340/450 nm was measured using a ViewLux multimodal detector (PerkinElmer, Waltham, MA).
7. Endpoint fluorescence readout (t=15) at 340/450 nm was measured 15 min after room temperature incubation.
Background: In qHTS, concentration-response curves come from the screen itself.
`O=c1cc(-c2ccccc2)oc2ccc(O)cc12`: the Potency entry was “inactive”.

For the compound `CC/C(=C(/c1ccc(/C=C/C(=O)O)cc1)c1ccc2[nH]ncc2c1)c1ccc(F)cc1Cl`, the Potency entry was “inactive”.

On to `CC1=C(c2ccc(O)cc2)[C@H](c2ccc(OCCN3CCCCC3)cc2)Oc2cc(O)ccc21`, for which the Potency entry is “inactive”.

As for `C=CC(C)(/C=C/c1ccc(O)cc1)CCC=C(C)C` (stereo not given), the Potency result was “inactive”.

Consider `C[C@H]1C[C@@H](n2c(Nc3ccc(OC(F)(F)F)cc3)nc3cc(CCC(=O)O)ccc32)CC(C)(C)C1`, for which the Potency result is “inactive”.

As for `C[C@@H]1C[C@H]2[C@@H]3C[C@H](F)C4=CC(=O)C=C[C@]4(C)[C@@]3(F)[C@@H](O)C[C@]2(C)[C@@]1(O)C(=O)COC(=O)C(C)(C)C`, the Potency result was “inactive”.

Regarding `CCN(CC)C(=O)[C@]1(c2ccccc2)C[C@H]1CN`, the Potency result was “inactive”.

Turning to `COc1cc2c(NC3CCN(C)CC3)nc(N3CCCN(C)CC3)nc2cc1OCCCN(C)C`, the Potency result is “inactive”.

`O=C(NO)c1cnc(NC2(c3ccccc3)CC2)nc1`: the Potency result was “inactive”.

As for `COc1cc(N2CCN(C)CC2)ccc1Nc1ncc2c(n1)N(C)c1ccccc1C(=O)N2`, the Potency result was “inactive”.

Take `N#Cc1cc2cc(CN3CCC(Nc4ncnc5sc(CC(F)(F)F)cc45)CC3)c(O)cc2n1Cc1cn[nH]c1`: the Potency entry was “inactive”.

In the case of `O=c1c(-c2ccc(O)cc2)coc2cc(O[C@@H]3O[C@H](CO)[C@@H](O)[C@H](O)[C@H]3O)ccc12`, the Potency result was “inactive”.

As for `[O-][n+]1cccc(-c2nc3c(Cl)cccc3cc2[C@@H](Nc2ncnc3cccnc23)C(F)(F)F)c1`, the Potency entry was “inactive”.

Consider `CC(=O)O/N=C1/C(c2c(O)[nH]c3cc(Br)ccc23)=Nc2ccccc21`, for which the Potency entry was “inactive”.

With `C=CC(=O)Nc1cccc(Oc2nc(Nc3ccc(N4CCN(C)CC4)cc3)nc3ccsc23)c1`, the Potency entry is “inactive”.

Take `COc1ccc(Oc2cc(NCCC(F)(F)F)c3ncc(-c4ccc(C(=O)NC5CC5)c(C)c4)n3n2)c(F)c1F`: the Potency result was “inactive”.

Turning to `NC(=O)c1cc(F)cc2c1C(=O)N(C1CCN(C3CCC(F)(F)CC3)CC1)C2`, the Potency result was “inactive”.

On to `CCC[C@H](NC(=O)[C@@H]1[C@H]2CCC[C@H]2CN1C(=O)[C@@H](NC(=O)[C@@H](NC(=O)c1cnccn1)C1CCCCC1)C(C)(C)C)C(=O)C(=O)NC1CC1`, for which the Potency entry was “inactive”.

For the compound `COc1ccccc1-c1nc(SCC(=O)Nc2ccc(C)c(C)c2)n[nH]1`, the Potency entry was “inactive”.

In the case of `NCCCC[C@H](NC(=O)[C@@H](NC(=O)[C@H](Cc1c[nH]c2ccccc12)NC(=O)[C@H](CCCCN)NC(=O)[C@H](CCCCN)NC(=O)[C@H](Cc1c[nH]c2ccccc12)NC(=O)[C@H](Cc1c[nH]c2ccccc12)NC(=O)[C@H](CCCCN)NC(=O)[C@@H](N)CCCCN)C(c1ccccc1)c1ccccc1)C(N)=O` (H-KKWWKKW[Dip]K-NH2), the Potency entry was “inactive”.

Consider `COc1ncc(Nc2ncc(C(C)N3CCN(S(C)(=O)=O)CC3)cc2-c2nc(C)nc(N)n2)cc1F` (stereo not given), for which the Potency entry was “inactive”.

As for `Cc1cc2c(F)c(Oc3ncnn4cc(OC[C@@H](C)OC(=O)[C@H](C)N)c(C)c34)ccc2[nH]1`, the Potency entry is “inactive”.

As for `O=C(NO)C1(CS(=O)(=O)c2ccc(Oc3ccc(Cl)cc3)cc2)CCOCC1`, the Potency entry is “inactive”.

For `CC1=C2C[C@H]3[C@@H](CC[C@@H]4C[C@H](NS(C)(=O)=O)CC[C@@]43C)[C@@H]2CC[C@@]2(C1)O[C@@H]1C[C@H](C)CN[C@H]1[C@H]2C`, the Potency result was “inactive”.

On to `CN1CCN(CCCNc2ncc(Cl)c(-c3cc4c(C(=O)NC5CC5)cccc4s3)n2)CC1`, for which the Potency entry is “inactive”.

On to `N#Cc1ccc(Cn2cncc2CN2CCN(c3cccc(Cl)c3)C(=O)C2)cc1`, for which the Potency result is “inactive”.

On to `Cc1ccc(Sc2ccccc2N2CCNCC2)c(C)c1`, for which the Potency result was “inactive”.

In the case of `O=C(/C=C/c1ccc2ccccc2n1)c1ccncc1`, the Potency result was “inactive”.

With `O=C(Nc1ncc(SCCN2CCCC2)s1)[C@]1(c2ccc(S(=O)(=O)C3CC3)cc2)C[C@H]1C1CCCCC1`, the Potency entry is “inactive”.

Take `NCCNc1ccc(NCCN)c2c1C(=O)c1ccncc1C2=O`: the Potency entry is “inactive”.

Consider `C#C[C@]1(O)CC[C@@H]2[C@@H]3CCC4=CCCC[C@@H]4[C@H]3C(=C)C[C@@]21CC`, for which the Potency entry is “inactive”.

For the compound `O=C1Nc2ccccc2/C1=C/c1cc(O)ccc1O`, the Potency entry was “inactive”.

`Nc1ccc(F)cc1NC(=O)c1ccc(CNC(=O)/C=C/c2cccnc2)cc1`: the Potency result was “inactive”.

For the compound `C=CC(=O)N1CC[C@@H](Oc2nc(Nc3ccc(N4CCC(N5CCN(C)CC5)CC4)cc3)c(C(N)=O)nc2CC)C1`, the Potency result was “inactive”.

With `NC(=O)C1=C(O)[C@@]2(O)C(=O)C3=C(O)c4c(O)cccc4C[C@H]3C[C@H]2CC1=O`, the Potency result was “inactive”.

Consider `CCc1cc(/C(C)=N/OCc2ccc(C3CCCCC3)c(C(F)(F)F)c2)ccc1CN1CC(C(=O)O)C1`, for which the Potency entry was “inactive”.

`[2H]C([2H])([2H])C(O)([C@@H](C)/C=C/[C@@H](C)[C@H]1CC[C@H]2/C(=C/C=C3C[C@@H](O)C[C@H](O)C3)CCC[C@]12C)C([2H])([2H])[2H]`: the Potency entry is “inactive”.

Turning to `C[C@H](NC(=O)c1c(N)nn2cccnc12)c1cc2cccc(C#Cc3cnn(C)c3)c2c(=O)n1-c1ccccc1`, the Potency result was “inactive”.

In the case of `CCN1CCN(c2ccc(Nc3ccc(-c4ccc(C(N)=O)cc4)n4ncnc34)cc2)CC1`, the Potency entry was “inactive”.

As for `CC[C@H]1OC(=O)[C@H](C)[C@@H](O[C@H]2C[C@@](C)(OC)[C@@H](O)[C@H](C)O2)[C@H](C)[C@@H](O[C@@H]2O[C@H](C)C[C@H](N(C)C)[C@H]2O)[C@](C)(OC)C[C@@H](C)C(=O)[C@H](C)[C@@H](O)[C@]1(C)O`, the Potency entry is “inactive”.

Values taken from PubChem BioAssay (NCATS).
